Test results reported in the supplement of paper PMC6555819.

tested on: FXR:RXRa (NR concentration 270 nM, RXRa partner concentration 90 nM); assay: PBM binding z-score (relative to random genomic background probes); higher = stronger binding; sequences stand for … in GC…GCGATTGACAGCGTAGAATGAAGG
In short: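 Binding z-scores take random background probes as their reference. They come from custom Agilent 4×180K protein-binding microarrays incubated 1 h with ligand-free nuclear receptor dimers, with antibodies against each partner (one per run) detecting binding. Scanned fluorescence was regression-normalized.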

| Sequence | PBM binding z-score |
| --- | --- |
| ATCTCAAGGTAAAGTTCAGTGAAAGATCGATAGA | 1.67 |
| GCTAGTTGGTTAGTAAAAGGTCACACACCGGTCG | 2.97 |
| CCTAGTTGGTCAGGAGGTCACTCACCGGATATGA | 3.08 |
| ACGAGCAGGCCAAGGGTCACTCAAGATTAGTCCG | 2.54 |
| TGAATGAGGTTATAAGTTCAGGGAACGTTGCAAA | 2.81 |
| ATTTCTAGGTAAGACTCAGTTCAGTGAAGAACGC | 0.897 |
| TCTATTAGTTGAAGGGCAACCGCCGAGTCCGTTT | 0.913 |
| TCTAGCAGGCCGGAGGGTCACTCAAGAGGTACGG | 0.786 |
| TCTCGGAGGACACGAAAGGTTAGAGCTCGACATC | 1.18 |
| ATATGTAGGTTACATCCGGGTCAATCAGGCTATG | 2.56 |
| GATACAGGGTAAAGGCCAGAGTACGCGTATTGAT | 0.103 |
| CCGACTGGGGCATAAGGTTGCCATAAGCCAGCCC | -0.333 |
| CCTCGGAGGACAGAAGGTCAGAGCAGTCCGCTTT | 1.47 |
| ACTATTAGGTGAGACGAGGGCAACCGATAGGTTG | 1.3 |
| CGAACTAGGTCACGAAAGGTCAAAGTCGAATGAC | 7.73 |
| CCTTACAGGTCACTCCAGGTTATAGCATCGGAGT | 5.51 |
| AGAATGAGGTTACCAAAGATCAGGGGAACGCTTG | 1.87 |
| GCATTTAGGTAATACAAGGTGAAAGTCCGATTGT | 1.45 |
| TTACCAAGGTGAGCTGAGGTCATTGATCCAACTC | 4.44 |
| AGAATGAGGATATTAAGATCAGGGAATTGCGGTC | -0.251 |
| ACTGTTAGTTGACTTAGGGCAACCGATACGACGC | 0.539 |
| ATCTCTAGGTAACCATGTTCAGTGAATGCCGAAC | 0.171 |
